# Reference: publication PMC11006913
# Where a chain is given by its changes, count along the chain named.
# What was measured:
# Experiment in all cases: PBM; 200 nM protein, PBS
# Settings in all cases: dsDNA, one strand shown
# [1] = target: HOXB9 (Homo sapiens, UniProt P17482 171-250, T197M)
# [2] = target: T1, VENTX (Homo sapiens, UniProt O95231 78-163)
# T1 sequence: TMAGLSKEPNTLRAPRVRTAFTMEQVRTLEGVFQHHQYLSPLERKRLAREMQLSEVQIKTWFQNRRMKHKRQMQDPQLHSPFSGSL
# [3] = target: T2, PAX4 (Homo sapiens, UniProt O43316 9-242, R200K)
# T2 sequence: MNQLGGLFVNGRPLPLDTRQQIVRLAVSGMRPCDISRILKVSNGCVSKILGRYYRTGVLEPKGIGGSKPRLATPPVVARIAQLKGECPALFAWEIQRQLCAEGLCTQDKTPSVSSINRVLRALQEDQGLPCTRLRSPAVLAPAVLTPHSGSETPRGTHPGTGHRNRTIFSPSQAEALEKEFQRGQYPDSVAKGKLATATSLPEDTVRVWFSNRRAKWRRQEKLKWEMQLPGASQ
# [4] = target: T3, VENTX (Homo sapiens, UniProt O95231 78-163, Y115F)
# T3 sequence: T1 sequence with Y38F
# [5] = target: T4, PAX4 (Homo sapiens, UniProt O43316 9-242)
# T4 sequence: T2 sequence with K192R
# [6] = target: T5, PAX4 (Homo sapiens, UniProt O43316 9-242, R200Q)
# T5 sequence: T2 sequence with K192Q
# [7] = target: HOXA2 (Homo sapiens, UniProt O43364 129-215, R185K)
# Sequence of HOXA2 (Homo sapiens, UniProt O43364 129-215, R185K) (O43364 129-215 R185K): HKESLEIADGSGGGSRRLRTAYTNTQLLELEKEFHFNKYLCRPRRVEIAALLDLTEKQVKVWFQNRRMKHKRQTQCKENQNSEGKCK
# [8] = target: T6, PAX4 (Homo sapiens, UniProt O43316 9-242, F177V)
# T6 sequence: T2 sequence with F169V, K192R
# [9] = target: HOXC10 (Homo sapiens, UniProt Q9NYD6 254-340, K271E)
# Sequence of HOXC10 (Q9NYD6 254-340 K271E): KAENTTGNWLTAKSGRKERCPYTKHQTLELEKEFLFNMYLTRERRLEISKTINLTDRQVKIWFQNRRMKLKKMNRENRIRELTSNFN
# [10] = target: T7, PAX4 (Homo sapiens, UniProt O43316 9-242, F177Y)
# T7 sequence: T2 sequence with F169Y, K192R
# [11] = target: VAX1 (Homo sapiens, UniProt Q5SQQ9 86-172)
# Sequence of VAX1 (Q5SQQ9 86-172): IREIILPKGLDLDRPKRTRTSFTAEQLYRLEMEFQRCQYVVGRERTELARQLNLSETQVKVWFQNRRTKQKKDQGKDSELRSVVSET
# [12] = target: T8, PAX4 (Homo sapiens, UniProt O43316 9-242, R227W)
# T8 sequence: T2 sequence with K192R, R219W
# [13] = target: HOXA2 (Homo sapiens, UniProt O43364 129-215, Y150S)
# Sequence of HOXA2 (Homo sapiens, UniProt O43364 129-215, Y150S) (O43364 129-215 Y150S): as the sequence (O43364 129-215 R185K) above, with Y22S, K57R counted along it
# [14] = target: HOXA2 (Homo sapiens, UniProt O43364 129-215)
# Sequence of HOXA2 (Homo sapiens, UniProt O43364 129-215) (O43364 129-215): as the sequence (O43364 129-215 R185K) above, with K57R counted along it
# [15] = target: HOXC9 (Homo sapiens, UniProt P31274 178-260, K195R)
# Sequence of HOXC9 (Homo sapiens, UniProt P31274 178-260, K195R) (P31274 178-260 K195R): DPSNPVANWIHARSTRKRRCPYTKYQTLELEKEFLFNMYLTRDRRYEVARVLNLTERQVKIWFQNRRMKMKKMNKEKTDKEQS
# [16] = target: HOXB9 (Homo sapiens, UniProt P17482 171-250)
# Sequence of HOXB9 (Homo sapiens, UniProt P17482 171-250) (P17482 171-250): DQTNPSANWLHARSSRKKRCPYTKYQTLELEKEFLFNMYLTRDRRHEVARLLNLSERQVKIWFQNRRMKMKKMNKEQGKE
# [17] = target: HOXC9 (Homo sapiens, UniProt P31274 178-260, R193K)
# Sequence of HOXC9 (Homo sapiens, UniProt P31274 178-260, R193K) (P31274 178-260 R193K): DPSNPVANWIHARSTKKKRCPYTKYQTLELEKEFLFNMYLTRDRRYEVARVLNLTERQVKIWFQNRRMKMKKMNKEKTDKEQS
# [18] = target: HOXB9 (Homo sapiens, UniProt P17482 171-250, R186Q)
# Sequence of HOXB9 (Homo sapiens, UniProt P17482 171-250, R186Q) (P17482 171-250 R186Q): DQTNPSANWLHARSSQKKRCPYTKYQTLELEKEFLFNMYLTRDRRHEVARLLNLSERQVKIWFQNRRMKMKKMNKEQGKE
# [19] = target: HOXC9 (Homo sapiens, UniProt P31274 178-260, R222W)
# Sequence of HOXC9 (Homo sapiens, UniProt P31274 178-260, R222W) (P31274 178-260 R222W): as the sequence (P31274 178-260 R193K) above, with K16R, R45W counted along it
# Sequence of HOXB9 (Homo sapiens, UniProt P17482 171-250, T197M) (P17482 171-250 T197M): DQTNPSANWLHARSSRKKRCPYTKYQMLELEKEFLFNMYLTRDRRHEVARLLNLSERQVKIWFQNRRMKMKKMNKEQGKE
sequence,measurement,setting,value
TAATTAGA,binding signal,[1],"10.1 upbm affinity estimate (log intensity, higher = more binding, comparable within an allelic series)"
same,binding signal,[2],"13 upbm affinity estimate (log intensity, higher = more binding, comparable within an allelic series)"
same,binding signal,[3],"12.2 upbm affinity estimate (log intensity, higher = more binding, comparable within an allelic series)"
same,binding signal,[4],"12.4 upbm affinity estimate (log intensity, higher = more binding, comparable within an allelic series)"
same,binding signal,[5],"12.8 upbm affinity estimate (log intensity, higher = more binding, comparable within an allelic series)"
same,binding signal,[6],"12.7 upbm affinity estimate (log intensity, higher = more binding, comparable within an allelic series)"
same,binding signal,[7],"13.9 upbm affinity estimate (log intensity, higher = more binding, comparable within an allelic series)"
same,binding signal,[8],"11 upbm affinity estimate (log intensity, higher = more binding, comparable within an allelic series)"
same,binding signal,[9],"11.8 upbm affinity estimate (log intensity, higher = more binding, comparable within an allelic series)"
same,binding signal,[10],"11.5 upbm affinity estimate (log intensity, higher = more binding, comparable within an allelic series)"
same,binding signal,[11],"13.8 upbm affinity estimate (log intensity, higher = more binding, comparable within an allelic series)"
same,binding signal,[12],"11.5 upbm affinity estimate (log intensity, higher = more binding, comparable within an allelic series)"
same,binding signal,[13],"11 upbm affinity estimate (log intensity, higher = more binding, comparable within an allelic series)"
same,binding signal,[14],"13.1 upbm affinity estimate (log intensity, higher = more binding, comparable within an allelic series)"
TATTAGAA,binding signal,[3],"11 upbm affinity estimate (log intensity, higher = more binding, comparable within an allelic series)"
same,binding signal,[5],"11.3 upbm affinity estimate (log intensity, higher = more binding, comparable within an allelic series)"
same,binding signal,[6],"11 upbm affinity estimate (log intensity, higher = more binding, comparable within an allelic series)"
same,binding signal,[8],"10.3 upbm affinity estimate (log intensity, higher = more binding, comparable within an allelic series)"
GTAATTGA,binding signal,[7],"12.9 upbm affinity estimate (log intensity, higher = more binding, comparable within an allelic series)"
same,binding signal,[11],"12.8 upbm affinity estimate (log intensity, higher = more binding, comparable within an allelic series)"
same,binding signal,[13],"10.7 upbm affinity estimate (log intensity, higher = more binding, comparable within an allelic series)"
same,binding signal,[14],"12.1 upbm affinity estimate (log intensity, higher = more binding, comparable within an allelic series)"
CAATTATC,binding signal,[6],"11.8 upbm affinity estimate (log intensity, higher = more binding, comparable within an allelic series)"
same,binding signal,[7],"13 upbm affinity estimate (log intensity, higher = more binding, comparable within an allelic series)"
same,binding signal,[13],"10.9 upbm affinity estimate (log intensity, higher = more binding, comparable within an allelic series)"
same,binding signal,[14],"12.1 upbm affinity estimate (log intensity, higher = more binding, comparable within an allelic series)"
CAATTAAA,binding signal,[1],"10.2 upbm affinity estimate (log intensity, higher = more binding, comparable within an allelic series)"
same,binding signal,[15],"12.9 upbm affinity estimate (log intensity, higher = more binding, comparable within an allelic series)"
same,binding signal,[2],"12.3 upbm affinity estimate (log intensity, higher = more binding, comparable within an allelic series)"
same,binding signal,[4],"11.4 upbm affinity estimate (log intensity, higher = more binding, comparable within an allelic series)"
same,binding signal,[16],"12.3 upbm affinity estimate (log intensity, higher = more binding, comparable within an allelic series)"
same,binding signal,[17],"12.8 upbm affinity estimate (log intensity, higher = more binding, comparable within an allelic series)"
same,binding signal,[9],"12.3 upbm affinity estimate (log intensity, higher = more binding, comparable within an allelic series)"
same,binding signal,[11],"12.8 upbm affinity estimate (log intensity, higher = more binding, comparable within an allelic series)"
same,binding signal,[18],"12 upbm affinity estimate (log intensity, higher = more binding, comparable within an allelic series)"
same,binding signal,[19],"11.3 upbm affinity estimate (log intensity, higher = more binding, comparable within an allelic series)"
GGCAATTA,binding signal,[1],"10.2 upbm affinity estimate (log intensity, higher = more binding, comparable within an allelic series)"
same,binding signal,[15],"12.6 upbm affinity estimate (log intensity, higher = more binding, comparable within an allelic series)"
same,binding signal,[2],"12.5 upbm affinity estimate (log intensity, higher = more binding, comparable within an allelic series)"
same,binding signal,[4],"11.8 upbm affinity estimate (log intensity, higher = more binding, comparable within an allelic series)"
same,binding signal,[16],"11.8 upbm affinity estimate (log intensity, higher = more binding, comparable within an allelic series)"
same,binding signal,[17],"12.5 upbm affinity estimate (log intensity, higher = more binding, comparable within an allelic series)"
same,binding signal,[7],"13.3 upbm affinity estimate (log intensity, higher = more binding, comparable within an allelic series)"
same,binding signal,[9],"12 upbm affinity estimate (log intensity, higher = more binding, comparable within an allelic series)"
same,binding signal,[11],"12.9 upbm affinity estimate (log intensity, higher = more binding, comparable within an allelic series)"
same,binding signal,[18],"11.5 upbm affinity estimate (log intensity, higher = more binding, comparable within an allelic series)"
same,binding signal,[13],"10.8 upbm affinity estimate (log intensity, higher = more binding, comparable within an allelic series)"
same,binding signal,[14],"12.5 upbm affinity estimate (log intensity, higher = more binding, comparable within an allelic series)"
CTAATTAC,binding signal,[1],"10.1 upbm affinity estimate (log intensity, higher = more binding, comparable within an allelic series)"
same,binding signal,[2],"13.2 upbm affinity estimate (log intensity, higher = more binding, comparable within an allelic series)"
same,binding signal,[3],"12 upbm affinity estimate (log intensity, higher = more binding, comparable within an allelic series)"
same,binding signal,[4],"12.7 upbm affinity estimate (log intensity, higher = more binding, comparable within an allelic series)"
same,binding signal,[5],"12.5 upbm affinity estimate (log intensity, higher = more binding, comparable within an allelic series)"
same,binding signal,[6],"12.3 upbm affinity estimate (log intensity, higher = more binding, comparable within an allelic series)"
same,binding signal,[7],"14 upbm affinity estimate (log intensity, higher = more binding, comparable within an allelic series)"
same,binding signal,[8],"10.6 upbm affinity estimate (log intensity, higher = more binding, comparable within an allelic series)"
same,binding signal,[9],"12 upbm affinity estimate (log intensity, higher = more binding, comparable within an allelic series)"
same,binding signal,[10],"11.1 upbm affinity estimate (log intensity, higher = more binding, comparable within an allelic series)"
same,binding signal,[11],"14 upbm affinity estimate (log intensity, higher = more binding, comparable within an allelic series)"
same,binding signal,[12],"11.1 upbm affinity estimate (log intensity, higher = more binding, comparable within an allelic series)"
same,binding signal,[13],"10.9 upbm affinity estimate (log intensity, higher = more binding, comparable within an allelic series)"
same,binding signal,[14],"13.4 upbm affinity estimate (log intensity, higher = more binding, comparable within an allelic series)"
CCCCGGCG,binding signal,[9],"10 upbm affinity estimate (log intensity, higher = more binding, comparable within an allelic series)"
GTCAATTA,binding signal,[15],"11.9 upbm affinity estimate (log intensity, higher = more binding, comparable within an allelic series)"
same,binding signal,[17],"11.9 upbm affinity estimate (log intensity, higher = more binding, comparable within an allelic series)"
same,binding signal,[7],"13.2 upbm affinity estimate (log intensity, higher = more binding, comparable within an allelic series)"
same,binding signal,[11],"13.3 upbm affinity estimate (log intensity, higher = more binding, comparable within an allelic series)"
same,binding signal,[19],"10.7 upbm affinity estimate (log intensity, higher = more binding, comparable within an allelic series)"
same,binding signal,[13],"10.7 upbm affinity estimate (log intensity, higher = more binding, comparable within an allelic series)"
same,binding signal,[14],"12.3 upbm affinity estimate (log intensity, higher = more binding, comparable within an allelic series)"
CTAATTGA,binding signal,[2],"12.8 upbm affinity estimate (log intensity, higher = more binding, comparable within an allelic series)"
same,binding signal,[3],"11.5 upbm affinity estimate (log intensity, higher = more binding, comparable within an allelic series)"
same,binding signal,[4],"11.7 upbm affinity estimate (log intensity, higher = more binding, comparable within an allelic series)"
same,binding signal,[5],"12.2 upbm affinity estimate (log intensity, higher = more binding, comparable within an allelic series)"
same,binding signal,[6],"11.8 upbm affinity estimate (log intensity, higher = more binding, comparable within an allelic series)"
same,binding signal,[7],"13.4 upbm affinity estimate (log intensity, higher = more binding, comparable within an allelic series)"
same,binding signal,[8],"10.4 upbm affinity estimate (log intensity, higher = more binding, comparable within an allelic series)"
same,binding signal,[10],"10.8 upbm affinity estimate (log intensity, higher = more binding, comparable within an allelic series)"
same,binding signal,[11],"13.5 upbm affinity estimate (log intensity, higher = more binding, comparable within an allelic series)"
same,binding signal,[12],"10.7 upbm affinity estimate (log intensity, higher = more binding, comparable within an allelic series)"
same,binding signal,[13],"10.6 upbm affinity estimate (log intensity, higher = more binding, comparable within an allelic series)"
same,binding signal,[14],"12.6 upbm affinity estimate (log intensity, higher = more binding, comparable within an allelic series)"
CCCTACGG,binding signal,[15],"9.6 upbm affinity estimate (log intensity, higher = more binding, comparable within an allelic series)"
same,binding signal,[2],"8.36 upbm affinity estimate (log intensity, higher = more binding, comparable within an allelic series)"
same,binding signal,[4],"8.13 upbm affinity estimate (log intensity, higher = more binding, comparable within an allelic series)"
same,binding signal,[17],"9.67 upbm affinity estimate (log intensity, higher = more binding, comparable within an allelic series)"
same,binding signal,[19],"9.62 upbm affinity estimate (log intensity, higher = more binding, comparable within an allelic series)"
ACAATTAA,binding signal,[1],"10.1 upbm affinity estimate (log intensity, higher = more binding, comparable within an allelic series)"
same,binding signal,[15],"12.5 upbm affinity estimate (log intensity, higher = more binding, comparable within an allelic series)"
same,binding signal,[4],"11.5 upbm affinity estimate (log intensity, higher = more binding, comparable within an allelic series)"
same,binding signal,[16],"11.8 upbm affinity estimate (log intensity, higher = more binding, comparable within an allelic series)"
same,binding signal,[6],"11.8 upbm affinity estimate (log intensity, higher = more binding, comparable within an allelic series)"
same,binding signal,[17],"12.5 upbm affinity estimate (log intensity, higher = more binding, comparable within an allelic series)"
same,binding signal,[7],"13.1 upbm affinity estimate (log intensity, higher = more binding, comparable within an allelic series)"
same,binding signal,[9],"12 upbm affinity estimate (log intensity, higher = more binding, comparable within an allelic series)"
same,binding signal,[18],"11.6 upbm affinity estimate (log intensity, higher = more binding, comparable within an allelic series)"
same,binding signal,[19],"11 upbm affinity estimate (log intensity, higher = more binding, comparable within an allelic series)"
AATTAATC,binding signal,[1],"10 upbm affinity estimate (log intensity, higher = more binding, comparable within an allelic series)"
same,binding signal,[2],"12.3 upbm affinity estimate (log intensity, higher = more binding, comparable within an allelic series)"
same,binding signal,[3],"11.9 upbm affinity estimate (log intensity, higher = more binding, comparable within an allelic series)"
same,binding signal,[4],"11.5 upbm affinity estimate (log intensity, higher = more binding, comparable within an allelic series)"
same,binding signal,[5],"12.4 upbm affinity estimate (log intensity, higher = more binding, comparable within an allelic series)"
same,binding signal,[6],"12.2 upbm affinity estimate (log intensity, higher = more binding, comparable within an allelic series)"
same,binding signal,[8],"10.7 upbm affinity estimate (log intensity, higher = more binding, comparable within an allelic series)"
same,binding signal,[10],"11.2 upbm affinity estimate (log intensity, higher = more binding, comparable within an allelic series)"
same,binding signal,[12],"11 upbm affinity estimate (log intensity, higher = more binding, comparable within an allelic series)"
